ATXN2 expr inh: inhibitors of ATXN2 expression; AID 1745845; actives 0.72% (n = 360,000); HEK-293 ATXN2-luciferase reporter, luminescence, 24 h; Potency, µM (series often up to 57 µM), hits mostly inhibitors; note: nearly all actives have a fitted effect of over 55% in size
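qHTS (up to 57 uM final) was run with 24 h compound exposure of reporter cells at 37 °C. Each well was multiplexed: SteadyGlo luminescence measured ATXN2-luciferase expression after a fluorogenic Gly-Phe-AFC viability readout (25 uM final).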
KB-3-1 tox: kills parental KB-3-1 adenocarcinoma cells; actives 1.4% (n = 400,000); KB-3-1 viability, CellTiter-Glo ATP luminescence, 72 h; Potency, µM (top dose mostly 46.1 µM), actives largely listed as cytotoxic; note: nearly all actives have a fitted effect of over 60% in size
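KB-3-1 cells, DMEM (no phenol red) + 10% FBS; compound by pin transfer, 72 h, 37 °C. Readout: CellTiter-Glo luminescence after 10 min. Data normalized, curve-fitted.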
KB-V1 MDR tox: kills drug-selected multidrug resistant KB-V1 cells | KB-V1 MDR cells viability, CellTiter-Glo, 72 h | Potency, µM (doses to about 46.1 µM), most hits filed as cytotoxic | actives 3.4% (n = 400,000) | AID 1347076; note: nearly all actives have a fitted effect of over 60% in size
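qHTS viability screen in drug-selected KB-V1 MDR cells: 72 h compound treatment at 37 degrees C, ATP luminescence end point.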
S2 tox: viability counter-screen for ATXN expression inhibitors. S2 cells (HEK-293 line with an ATXN2-luciferase reporter) viability, CellTiter-Fluor protease fluorescence, 24 h. Potency, µM (titrated, usually from 56.7 µM), most hits filed as cytotoxic. actives 0.49% (n = 400,000). AID 651635; note: nearly all actives have a fitted effect of over 40% in size
HT1080-NT tox: kills 2HG-producing HT-1080-NT fibrosarcoma cells; HT-1080-NT fibrosarcoma viability, CellTiter-Glo ATP luminescence, 48 h; Potency, µM (top dose mostly 46.1 µM), actives largely listed as cytotoxic; actives 1.6% (n = 360,000); AID 686970;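 note: NT is the 2HG producing partner of a matched IDH1 knockdown line; nearly all actives have a fitted effect of over 55% in size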
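Viability of the 2HG-overproducing fibrosarcoma line after 48 hours of compound exposure at 37 degrees C was determined by luminescence with CellTiter-Glo, and concentration-effect curves were then fitted and categorized.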
HT1080 IDH1KD tx: HT-1080 IDH1 knockdown cell toxicity (counter line). actives 2% (n = 360,000). Potency, µM (doses to about 46.1 µM), most hits filed as cytotoxic. HT-1080 IDH1 knockdown viability, ATP luminescence, 48 h
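CellTiter-Glo luminescence after 48 h compound exposure at 37 degrees C of IDH1-knockdown HT-1080 cells in 5% FBS RPMI. %Activity scaled between DMSO wells and cell-free media wells, with curves fitted and assigned curve classes.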
Hits are given with their value; ! = a repeat was not active. Shown are actives, neighbours in structure and some others; about 6.2% of the full set was active somewhere. Calls come from the whole dose curve; as a rule, active = well fitted curve in the direction sought with a large enough effect; inconclusive = small, poorly fitted or top-dose-only effect, or another doubt; inactive = no such curve, though single readings can be large; an effect the other way counts as inactive or inconclusive.

How did Nc1cc(Cc2ccccc2)ccc1O do in these assays?
ATXN2 expr inh: inactive; KB-3-1 tox: inactive; KB-V1 MDR tox: 18µM; S2 tox: inactive; HT1080-NT tox: inactive; HT1080 IDH1KD tx: inactive

How did COc1ccc(CCNCc2ccc(-c3ccccc3)cc2)cc1OC do in these assays?
ATXN2 expr inh: inconclusive; KB-3-1 tox: inactive; KB-V1 MDR tox: inconclusive; S2 tox: inactive; HT1080-NT tox: 23.1µM; HT1080 IDH1KD tx: 23.1µM

Results for COc1ccc(C)cc1S(=O)(=O)N1CCC(C)CC1 ?
ATXN2 expr inh: inactive; KB-3-1 tox: inactive; KB-V1 MDR tox: 18.4µM; S2 tox: inactive; HT1080-NT tox: inactive; HT1080 IDH1KD tx: inactive

Results for C=CCn1c(NC(=O)c2ccccc2Cl)c(C#N)c2nc3ccccc3nc21 ?
ATXN2 expr inh: inactive; KB-3-1 tox: inconclusive; KB-V1 MDR tox: 8.2µM; HT1080-NT tox: inactive; HT1080 IDH1KD tx: inactive

Results for COC(=O)c1ccccc1NC(=O)CCCS(=O)(=O)c1nc(-c2ccccc2OC)cc(C(F)(F)F)n1 ?
ATXN2 expr inh: inactive; KB-3-1 tox: inactive; KB-V1 MDR tox: inactive; S2 tox: inactive

Results for CN(C)CCN(Cc1ccsc1)c1ccccn1 ?
ATXN2 expr inh: inactive; S2 tox: inactive

How did O=C1CC(c2ccccc2)CC(O)=C1C=Nc1ccc(O)cc1 (stereo not drawn) do in these assays?
ATXN2 expr inh: inactive; KB-3-1 tox: inactive; KB-V1 MDR tox: inactive; S2 tox: inactive; HT1080-NT tox: inactive; HT1080 IDH1KD tx: inactive

Results for COc1ccc(N2CC(NC(=O)COc3ccc4ccccc4c3)CC2=O)cc1OC (stereo not drawn) ?
ATXN2 expr inh: inactive; KB-3-1 tox: inactive; KB-V1 MDR tox: inactive; S2 tox: inactive

Results for Cc1ccccc1N1CCN(S(=O)(=O)c2ccccc2)CC1 ?
ATXN2 expr inh: inactive; KB-3-1 tox: inconclusive; KB-V1 MDR tox: 21µM!; S2 tox: inactive; HT1080-NT tox: inactive; HT1080 IDH1KD tx: inactive

How did c1ccc(-c2noc(-c3ccc4ccccc4c3)n2)nc1 do in these assays?
ATXN2 expr inh: 2.24µM; KB-3-1 tox: inconclusive; KB-V1 MDR tox: 5.8µM; S2 tox: inactive; HT1080-NT tox: inactive; HT1080 IDH1KD tx: inactive

Results for Cc1ccc(C)c(NC(=O)CCS(=O)(=O)c2cccc3nsnc23)c1 ?
ATXN2 expr inh: inactive; KB-3-1 tox: inactive; KB-V1 MDR tox: inactive; S2 tox: inactive

What do the screens show for `Cc1ncsc1C(=O)N1N=C2/C(=C/c3ccc(N4CCOCC4)cc3)CCCC2C1c1ccc(N2CCOCC2)cc1` (stereo not drawn)?
ATXN2 expr inh: inactive; KB-3-1 tox: inactive; KB-V1 MDR tox: inactive; S2 tox: inactive; HT1080-NT tox: inactive; HT1080 IDH1KD tx: inactive

Results for CN(C)C(=O)c1cccc(-c2cnc3c(NC=O)cc(-c4cccc(C(F)(F)F)c4)cn23)c1 ?
ATXN2 expr inh: inconclusive; KB-3-1 tox: inactive; KB-V1 MDR tox: inconclusive; HT1080-NT tox: 23.1µM; HT1080 IDH1KD tx: 18.4µM

What do the screens show for `Cc1ccc(-c2nnc(N3CCC(C)CC3)c3ccccc23)cc1`?
KB-3-1 tox: inactive; KB-V1 MDR tox: inconclusive; S2 tox: inconclusive; HT1080-NT tox: inactive; HT1080 IDH1KD tx: inactive

How did COc1ccc(NC(=O)c2oc3ccccc3c2NC(=O)C(C)(C)C)cc1 do in these assays?
ATXN2 expr inh: inactive; KB-3-1 tox: inactive; KB-V1 MDR tox: 9.2µM; S2 tox: inactive; HT1080-NT tox: inactive; HT1080 IDH1KD tx: inconclusive

How did O=C(O)c1ccccc1/C=N/Nc1ccc(S(=O)(=O)N2CCCC2)cc1[N+](=O)[O-] do in these assays?
ATXN2 expr inh: inactive; KB-3-1 tox: inconclusive; KB-V1 MDR tox: inconclusive; S2 tox: inactive; HT1080-NT tox: 13µM; HT1080 IDH1KD tx: inconclusive

How did CCn1c2ccccc2c2cc(NC(=O)COC(=O)Cc3cn4ccsc4n3)ccc21 do in these assays?
ATXN2 expr inh: 28.2µM; KB-3-1 tox: inactive; KB-V1 MDR tox: inactive; S2 tox: inactive; HT1080-NT tox: inactive; HT1080 IDH1KD tx: inactive

What do the screens show for `Cc1ccccc1Cn1c(=O)n(Cc2ccc(Cl)cc2)c(=O)c2cccnc21`?
ATXN2 expr inh: inactive; KB-3-1 tox: inactive; KB-V1 MDR tox: inactive; S2 tox: inactive

What do the screens show for `COc1ccc(S(=O)(=O)N2c3cc(Cl)ccc3Oc3nc4ccccc4nc32)cc1`?
ATXN2 expr inh: inactive; KB-3-1 tox: 2.06µM; KB-V1 MDR tox: 7.31µM; S2 tox: inactive; HT1080-NT tox: inconclusive; HT1080 IDH1KD tx: 0.92µM

How did CCOC(=O)c1cnc(NCc2ccccc2)nc1C do in these assays?
KB-3-1 tox: inconclusive; KB-V1 MDR tox: inactive; HT1080-NT tox: inactive; HT1080 IDH1KD tx: inactive

What do the screens show for `CCc1ccccc1NC(=O)c1ccc2c(O)c(S(=O)(=O)c3ccccc3)c(=O)[nH]c2c1`?
ATXN2 expr inh: inactive; KB-3-1 tox: inactive; KB-V1 MDR tox: inactive; S2 tox: inactive

How did COc1ccc(Cl)cc1NC(=O)CN(C)CC(=O)N1CC(=O)Nc2ccccc21 do in these assays?
ATXN2 expr inh: inactive; KB-3-1 tox: inactive; KB-V1 MDR tox: inactive; S2 tox: inactive; HT1080-NT tox: inactive; HT1080 IDH1KD tx: inactive

Results for Cc1ccc(C(C)C)c(OCCCn2c(=O)oc3ccccc32)c1 ?
ATXN2 expr inh: inactive; KB-3-1 tox: inactive; KB-V1 MDR tox: inactive; S2 tox: inactive

What do the screens show for `COc1ccc(C(=O)NCC(C)(C)SCc2c(C)cc(C)cc2C)cc1`?
ATXN2 expr inh: inactive; KB-3-1 tox: inactive; KB-V1 MDR tox: 18.4µM; S2 tox: inactive; HT1080-NT tox: inconclusive; HT1080 IDH1KD tx: inactive

Results for Cc1cccc(NC(=O)CN2C(=O)C3(SCC(=O)N3c3ccccc3)c3ccccc32)c1 (stereo not drawn) ?
ATXN2 expr inh: inactive; KB-3-1 tox: inactive; KB-V1 MDR tox: inconclusive; S2 tox: inactive

Results for O=C(/C=C/Nc1ccc(Oc2ccccc2Cl)cc1)c1ccco1 ?
ATXN2 expr inh: inactive; KB-3-1 tox: 21µM; KB-V1 MDR tox: inconclusive; S2 tox: inactive; HT1080-NT tox: inconclusive; HT1080 IDH1KD tx: inconclusive

What do the screens show for `Nc1nc2ncccc2cc1C(=O)NC1CCCCC1`?
ATXN2 expr inh: inactive; KB-3-1 tox: inactive; KB-V1 MDR tox: inactive; S2 tox: inactive; HT1080-NT tox: inactive; HT1080 IDH1KD tx: inactive

What do the screens show for `O=C1C(Cl)=C(N2CCCCC2)C(=O)C(Cl)=C1c1cnc(N2CCCCC2)s1`?
ATXN2 expr inh: inconclusive; KB-3-1 tox: 18.4µM; KB-V1 MDR tox: inactive; S2 tox: inconclusive; HT1080-NT tox: inconclusive; HT1080 IDH1KD tx: 16.4µM

How did COCCCNc1nc2c(S(=O)(=O)c3ccccc3)nnn2c2ccc(Cl)cc12 do in these assays?
ATXN2 expr inh: inactive; KB-3-1 tox: inactive; KB-V1 MDR tox: inactive; S2 tox: inactive
